# Inconclusive results are not listed. A call without a number means that no potency is given here. Active and inactive are the calls of the source. Unless noted, calls follow the shape of the full dose curve. Numbered stars: 1 amine (or outer) side, 2 acyl side, 3 side chain; on linkers, the order of the positions; unused ones are H or OH. Bridge positions count the residues as written; N and C are the ends. Square brackets hold non-standard residues; d marks the D form. Peptide text beside a SMILES is read from it. * marks the point of attachment. ξ: configuration not given here. pTerphenylCO(4''-OnC5H11) = CCCCCOc1ccc(-c2ccc(-c3ccc(C(=O)*)cc3)cc2)cc1; ξOrn(4,5-diOH) = O=C(C(CC(O)C(O)N[*:3])N[*:1])[*:2]; ξhTyr(βξ-OH,γξ-OH) = NC(C(=O)O)C(O)C(O)c1ccc(O)cc1; ξPro(3ξ-OH,4ξ-Me) = CC1CNC(C(=O)O)C1O; Hyp = O=C(O)[CH]1C[CH](O)CN1
# Key:
# [1] = target: Cytochrome P450 3A4 (Homo sapiens) (UniProt P08684); test: qHTS Assay for Inhibitors and Substrates of Cytochrome P450 3A4 (AID 884; active = well fitted curve in the direction sought with a large enough effect; an effect the other way counts as inactive or inconclusive; also: nearly all actives have a fitted effect of over 50% in size)
# Outline: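 Luminescent readout of luciferin produced by CYP3A4 (20 nM) dealkylation of Luciferin-PPXE, 25 uM (its KM). NADPH-driven reaction ran 60 min at RT after 10 min compound preincubation; data scaled to 57 uM ketoconazole as 100% inhibition.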
# [2] = Confirmation and Secondary Assay for Modulators of Hemoglobin Beta Chain Splicing at IVS2 705 locus (AID 930; active = well fitted curve in the direction sought with a large enough effect; an effect the other way counts as inactive or inconclusive;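 also: HeLa cells stably expressing the EGFP-705 splicing reporter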)
# Outline: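 Restored EGFP fluorescence after 2-day compound exposure reports splicing correction in IVS2-705 EGFP reporter HeLa cells; positive control was 500 nM splice-blocking PNA oligo. Signal measured as well total peak GFP intensity (488 nm excitation).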
# [3] = qHTS Assay for Lipid Storage Modulators (AID 1519); details: Drosophila S3 cells, BODIPY lipid droplet/cell ratio, laser cytometry, cells loaded with oleic acid
# Outline: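 Cells seeded at 5,000 per well were treated with compounds over a concentration series and loaded with oleic acid (400 uM, as added). Lipid droplet fluorescence (488 nm excitation, 500-530 nm channel) was read by laser-scanning cytometry and normalized to 20 uM Triacsin C.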
# [4] = target: Ubiquitin carboxyl-terminal hydrolase 1 (Homo sapiens) (UniProt O94782); test: Inhibitors of USP1/UAF1: Pilot qHTS (AID 504865; active = well fitted curve in the direction sought with a large enough effect; an effect the other way counts as inactive or inconclusive;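 also: rhodamine fluorescence freed from ubiquitin-rhodamine substrate followed over time; top concentration of the series differs between compounds; nearly all actives have a fitted effect of over 35% in size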)
# Outline: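 In 50mM HEPES pH 7.8 containing 0.5mM EDTA, 1mM TCEP, 0.1 mg/ml BSA and 0.01% Tween-20, 1nM USP1/UAF1 is exposed to compound for 15 min, then Ub-Rho (150nM final) is added and fluorescence is read over time.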
# [5] = target: Glutathione peroxidase 1 (Homo sapiens) (UniProt P07203); test: Primary qHTS Assay for Inhibitors of Recombinant Selenoprotein Glutathione Peroxidase 1 (GPX1) (AID 1845191; active = well fitted curve in the direction sought with a large enough effect; an effect the other way counts as inactive or inconclusive; also: nearly all actives have a fitted effect of over 65% in size)
# Outline: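 NADPH consumption tracked by fluorescence at 340/450 nm between t=0 and t=15 min, room temperature. Final mix: 10 nM GPX1, 100 nM glutathione reductase, 1 mM GSH, 0.5 mM NADPH, 0.5 mM cumene hydroperoxide, 0.01% BSA; 30 min compound–enzyme preincubation.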
# [6] = target: Phospholipid hydroperoxide glutathione peroxidase GPX4 (Homo sapiens) (UniProt P36969); test: Primary qHTS Assay for Inhibitors of Recombinant Selenoprotein Glutathione Peroxidase 4 (GPX4) (AID 1845192; active = well fitted curve in the direction sought with a large enough effect; an effect the other way counts as inactive or inconclusive; also: nearly all actives have a fitted effect of over 65% in size)
# Outline: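 NADPH consumption followed by fluorescence at 340/450 nm, t=0 and after 15 min at room temperature. Reaction started with cumene hydroperoxide (0.5 mM final) after 30 min compound–GPX4 preincubation; final 200 nM GPX4, 100 nM GR, 1 mM GSH, 0.5 mM NADPH.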
# [7] = MultiTox-Fluor Cytotoxicity Assay - LYMP1-002 - Dead Cells (AID 960; active = well fitted curve in the direction sought with a large enough effect; an effect the other way counts as inactive or inconclusive; also: potency is read from the fitted curve at half-maximal effect; nearly all actives have a fitted effect of over 60% in size)
# Outline: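 Cells were plated, rested 5 hr, then treated with compound dilution series for 16 hr at 37 C. After adding substrate reagent and 60 min at room temperature, dead-cell protease fluorescence gave concentration-response curves fitted by the Hill equation.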
# [8] = target: Bile acid receptor (Homo sapiens) (UniProt Q96RI1); test: qHTS assay for small molecule agonists of farnesoid X receptor signaling (AID 588527); details: HEK293T FXR-UAS-bla, beta-lactamase ratio, 16 h; stronger effect = higher value
# Outline: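 Quantitative HTS used FXR-UAS-bla HEK293T cells with 16 h compound incubation at 37 C. EC50 values came from concentration-response curves normalized to chenodeoxycholic acid.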
# [9] = qHTS Assay for Identifying Gametocytocidal Compounds (AID 743244; active = well fitted curve in the direction sought with a large enough effect; an effect the other way counts as inactive or inconclusive; also: potency is read from the fitted curve at half-maximal effect); details: P. falciparum 3D7 stage III-V gametocytes, alamarBlue, 72 h
# Outline: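 Late gametocytes (III–V), P. falciparum 3D7; 72 h drug, then 24 h alamarBlue; resazurin reduction read by fluorescence.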
# [10] = Confirmatory qHTS for VERO E6 Cytotoxicity Assay: Counterscreen for SARS-CoV-2 CPE Assay (AID 1508605); also: nearly all actives have a fitted effect of over 60% in size
# [11] = Confirmatory qHTS to identify inhibitors of SARS-CoV-2 cell entry (AID 1645844); also: potency is read from the fitted curve at half-maximal effect; nearly all actives have a fitted effect of over 45% in size
# Outline: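 Luminescence entry read-out after 48 h: spike-pseudotyped MLV particles (Wuhan-Hu-1, 19-aa C-terminal truncation) added to compound-pretreated (1 h) HEK293-ACE2 cells; Data were normalised to bald PP and spike PP wells.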
# [12] = Primary qHTS for Huh7 cytotoxicity: counterscreen for inhibitors of MERS-S pseudotyped particle cell entry (AID 1479147); details: outcome: dose series up to 57.1 µM unless noted
# [13] = Primary qHTS for inhibitors of MERS-S pseudo-typed particle cell entry (AID 1479149); details: outcome: dose series up to 57.1 µM unless noted; also: nearly all actives have a fitted effect of over 60% in size
# [14] = Primary qHTS for Vero E6 cytotoxicity: counterscreen for inhibitors of SARS-S pseudo-typed particle cell entry (AID 1479150); details: outcome: dose series up to 57.1 µM unless noted
# [15] = Primary qHTS to identify inhibitors of SARS-CoV-2 cell entry (AID 1645846); details: SARS-CoV-2 pseudovirus cell entry assay, luminescence; activity change, negative = inhibition: at 57.1 µM (top of the series) unless noted; also: nearly all actives have a fitted effect of over 45% in size
# Outline: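 Inhibition of spike-mediated entry was scored in human ACE2-transfected Expi293F cells. Particles were MLV-pseudotyped with Wuhan-Hu-1 S carrying a 19-aa C-terminal deletion; signal was luciferase after two days, scaled between spike PP and fusion-protein-free PP.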
# [16] = VSVG counterscreen qHTS to identify inhibitors of SARS-CoV-2 cell entry (AID 1645847); also: potency is read from the fitted curve at half-maximal effect; nearly all actives have a fitted effect of over 65% in size
# Outline: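 Luminescence from a luciferase reporter, normalised to bald particle and VSV-G pseudotyped particle wells, is the read-out. Cells are HEK293 expressing human ACE2, exposed to compound 1 h before a 48 h particle infection at 37 °C.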
# [17] = Cytotoxicity counterscreen for inhibitors of SARS-CoV-2 cell entry (AID 1645845); details: outcome: dose series up to 57.1 µM unless noted; also: nearly all actives have a fitted effect of over 50% in size
# Outline: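 ATP-content luminescence (ATPLite 1step, 15 min RT) read after 48 h compound exposure of Expi293F cells stably expressing human ACE2; normalized to cells-only wells and media-only wells.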
# Chain of Ubiquitin carboxyl-terminal hydrolase 1 (Homo sapiens) (O94782 whole entry, looked up): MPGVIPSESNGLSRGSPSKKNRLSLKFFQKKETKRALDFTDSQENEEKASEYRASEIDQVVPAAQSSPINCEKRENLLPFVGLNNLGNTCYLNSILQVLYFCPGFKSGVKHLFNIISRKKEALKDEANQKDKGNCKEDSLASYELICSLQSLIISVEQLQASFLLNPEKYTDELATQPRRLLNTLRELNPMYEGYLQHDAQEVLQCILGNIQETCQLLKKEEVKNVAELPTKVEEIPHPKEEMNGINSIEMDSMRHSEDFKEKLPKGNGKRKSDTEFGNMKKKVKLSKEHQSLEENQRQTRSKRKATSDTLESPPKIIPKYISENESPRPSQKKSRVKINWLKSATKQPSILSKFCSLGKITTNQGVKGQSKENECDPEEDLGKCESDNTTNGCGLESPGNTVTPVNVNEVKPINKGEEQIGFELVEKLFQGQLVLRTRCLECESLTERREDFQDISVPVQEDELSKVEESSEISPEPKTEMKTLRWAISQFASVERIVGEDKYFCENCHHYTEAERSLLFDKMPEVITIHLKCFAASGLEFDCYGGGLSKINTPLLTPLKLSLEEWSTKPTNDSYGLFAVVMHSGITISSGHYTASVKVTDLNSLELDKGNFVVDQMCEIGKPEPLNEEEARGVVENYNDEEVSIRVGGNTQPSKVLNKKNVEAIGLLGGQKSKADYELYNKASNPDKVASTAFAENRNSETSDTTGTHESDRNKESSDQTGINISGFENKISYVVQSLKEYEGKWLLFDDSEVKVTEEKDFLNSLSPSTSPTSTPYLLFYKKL
# Chain of Phospholipid hydroperoxide glutathione peroxidase GPX4 (Homo sapiens) (P36969 whole entry, looked up): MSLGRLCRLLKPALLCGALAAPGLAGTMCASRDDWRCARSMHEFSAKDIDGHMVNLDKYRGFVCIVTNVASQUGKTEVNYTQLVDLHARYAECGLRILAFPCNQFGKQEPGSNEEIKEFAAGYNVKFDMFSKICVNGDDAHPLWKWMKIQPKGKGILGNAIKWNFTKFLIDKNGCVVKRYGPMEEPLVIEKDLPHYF
# Chain of Cytochrome P450 3A4 (Homo sapiens) (P08684 whole entry, looked up): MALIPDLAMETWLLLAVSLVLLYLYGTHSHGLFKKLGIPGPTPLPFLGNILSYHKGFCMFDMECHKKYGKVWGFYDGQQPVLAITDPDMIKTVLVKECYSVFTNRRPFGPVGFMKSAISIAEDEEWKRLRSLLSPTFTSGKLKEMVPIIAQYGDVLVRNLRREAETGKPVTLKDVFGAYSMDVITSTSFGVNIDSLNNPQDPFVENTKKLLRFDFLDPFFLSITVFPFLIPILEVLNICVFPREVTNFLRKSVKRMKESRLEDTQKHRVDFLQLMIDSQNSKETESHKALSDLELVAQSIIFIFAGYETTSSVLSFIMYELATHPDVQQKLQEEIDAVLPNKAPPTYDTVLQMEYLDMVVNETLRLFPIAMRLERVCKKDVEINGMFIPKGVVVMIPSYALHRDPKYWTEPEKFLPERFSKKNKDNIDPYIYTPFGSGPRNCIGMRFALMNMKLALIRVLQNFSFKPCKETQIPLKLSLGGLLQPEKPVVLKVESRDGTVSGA
# Chain of Bile acid receptor (Homo sapiens) (Q96RI1 whole entry, looked up): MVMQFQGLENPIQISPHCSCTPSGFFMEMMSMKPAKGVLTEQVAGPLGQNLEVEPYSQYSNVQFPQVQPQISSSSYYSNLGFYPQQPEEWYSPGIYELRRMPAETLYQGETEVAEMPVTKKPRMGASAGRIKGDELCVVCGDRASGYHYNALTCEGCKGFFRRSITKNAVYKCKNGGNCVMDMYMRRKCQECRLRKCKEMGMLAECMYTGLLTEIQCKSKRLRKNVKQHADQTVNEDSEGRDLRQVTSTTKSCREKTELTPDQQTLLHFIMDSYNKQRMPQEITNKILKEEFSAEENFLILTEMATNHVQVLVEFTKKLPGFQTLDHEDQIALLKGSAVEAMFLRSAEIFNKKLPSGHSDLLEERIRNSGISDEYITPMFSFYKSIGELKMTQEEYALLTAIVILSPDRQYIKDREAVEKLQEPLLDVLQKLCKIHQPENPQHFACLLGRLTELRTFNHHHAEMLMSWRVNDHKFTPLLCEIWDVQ
# Chain of Glutathione peroxidase 1 (Homo sapiens) (P07203 whole entry, looked up): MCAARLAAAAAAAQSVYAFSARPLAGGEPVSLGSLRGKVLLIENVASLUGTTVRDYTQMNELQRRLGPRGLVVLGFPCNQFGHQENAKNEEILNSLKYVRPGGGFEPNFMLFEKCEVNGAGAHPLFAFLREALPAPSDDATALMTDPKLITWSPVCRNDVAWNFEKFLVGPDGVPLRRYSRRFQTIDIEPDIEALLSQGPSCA
compound,measurement,setting,value
CNC(C)C(O)c1ccccc1 (stereo not given),Potency,[1],inactive
same,Potency,[2],inactive
same,"activity change, negative = inhibition",[3]; at 57.5 µM (top of the series),8.05% (inactive)
same,max response,[3]; measured here: cell count channel max response,10.2%
same,max response,[3]; measured here: lipid channel max response,21.8%
same,Potency,[4],inactive
same,Potency,[5],inactive
same,Potency,[6],inactive
C[C@H]1O[C@@H](O[C@H]2[C@@H](O)C[C@H](O[C@H]3[C@@H](O)C[C@H](O[C@H]4CC[C@@]5(C)[C@H](CC[C@@H]6[C@@H]5C[C@@H](O)[C@]5(C)[C@@H](C7=CC(=O)OC7)CC[C@]65O)C4)O[C@@H]3C)O[C@@H]2C)C[C@H](O)[C@@H]1O,Potency,[7],1 µM (active)
same,activation,[8],-4.19% (inactive)
CO[C@H](C(=O)[C@@H](O)[C@@H](C)O)C1Cc2cc3cc(O[C@H]4C[C@@H](O[C@H]5C[C@@H](O)[C@H](O)[C@@H](C)O5)[C@@H](O)[C@@H](C)O4)c(C)c(O)c3c(O)c2C(=O)[C@H]1O[C@H]1C[C@@H](O[C@H]2C[C@@H](O[C@H]3C[C@](C)(O)[C@H](O)[C@@H](C)O3)[C@H](O)[C@@H](C)O2)[C@H](O)[C@@H](C)O1 (stereo not given in full),Potency,[9],0.833 µM (active)
"CCCCCOc1ccc(-c2ccc(-c3ccc(C(=O)NC4CC(O)C(O)NC(=O)C5C(O)C(C)CN5C(=O)C(C(C)O)NC(=O)C(C(O)C(O)c5ccc(O)cc5)NC(=O)C5CC(O)CN5C(=O)C(C(C)O)NC4=O)cc3)cc2)cc1 (stereo not drawn) ({pTerphenylCO(4''-OnC5H11)}-[ξOrn(4,5-diOH)]T[Hyp][ξhTyr(βξ-OH,γξ-OH)]T[ξPro(3ξ-OH,4ξ-Me)]; lactam 1-C; configuration not given here)",Potency,[10],inactive
OCCOc1ccc(/C(=C(/CCCl)c2ccccc2)c2ccccc2)cc1,Potency,[10],inactive
COc1cc([C@@H]2c3cc4c(cc3C(O[C@@H]3O[C@@H]5CO[C@@H](c6cccs6)OC5[C@H](O)[C@H]3O)C3COC(=O)[C@@H]32)OCO4)cc(OC)c1O (stereo not given in full),Potency,[11],0.0482 µM (active)
CC[C@@]1(O)C(=O)OCc2c1cc1n(c2=O)Cc2cc3c([N+](=O)[O-])cccc3nc2-1,Potency,[11],0.0175 µM (active)
Cc1c(N)nc(C(CC(N)=O)NCC(N)C(N)=O)nc1C(=O)NC(C(=O)NC(C)C(O)C(C)C(=O)NC(C(=O)NCCc1nc(-c2nc(C(=O)NCCCN[C@@H](C)c3ccccc3)cs2)cs1)C(C)O)C(O[C@@H]1O[C@@H](CO)[C@@H](O)[C@H](O)[C@@H]1O[C@H]1O[C@H](CO)[C@@H](O)[C@H](OC(N)=O)[C@@H]1O)c1cnc[nH]1 (stereo not given in full),Potency,[12],inactive
same,Potency,[13],inactive
same,Potency,[14],inactive
same,Potency,[11],0.0215 µM (active)
same,"activity change, negative = inhibition",[15],-97.1%
same,Potency,[16],0.0271 µM (active)
O=C(Nc1ccc(O)cc1)c1ccccc1O,Potency,[12],inactive
same,Potency,[13],inactive
same,Potency,[14],inactive
same,Potency,[17],inactive
C[C@H](Cc1cc2c(c(C(N)=O)c1)N(CCCO)CC2)NCCOc1ccccc1OCC(F)(F)F,Potency,[12],inactive
same,Potency,[13],inactive
same,Potency,[14],inactive
same,Potency,[17],inactive
CC(C)N(CCCCOCC(=O)NS(C)(=O)=O)c1cnc(-c2ccccc2)c(-c2ccccc2)n1,Potency,[12],inactive
same,Potency,[13],inactive
same,Potency,[14],inactive
same,Potency,[17],inactive
CCCCC(F)(F)C1(O)CCC2C(CC(=O)C2CCCCCCC(=O)O)O1 (stereo not given),Potency,[12],inactive
same,Potency,[13],inactive
same,Potency,[14],inactive
same,Potency,[17],inactive
CCC(=O)O[C@@H](OP(=O)(CCCCc1ccccc1)CC(=O)N1C[C@H](C2CCCCC2)C[C@H]1C(=O)O)C(C)C (stereo not given in full),outcome,[12],inactive [at 11.4 µM]
same,outcome,[13],inactive [at 11.4 µM]
same,outcome,[14],inactive [at 11.4 µM]
same,outcome,[17],inactive [at 11.3 µM]
NC(N)=NCC1COC2(CCCCC2)O1 (stereo not given),Potency,[12],inactive
same,Potency,[13],inactive
same,Potency,[14],inactive
same,Potency,[17],inactive
